According to PubChem BioAssay (EPA / NIEHS):
Active and inactive are the calls of the source. Rule for the calls: active = hit-call score of the fitted dose curve at least 0.9, where 1 is the maximum; inactive = score below 0.9.

Legend:
[1] = APR_HepG2_P-H2AX_72hr: Apredica 72-hour HepG2 Assay for H2AX Phosphorylation (AID 2282916); details: imaging, actives raise or lower the signal;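 note: phospho-histone H2A.x immunostain intensity per cell marking DNA damage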
Outline: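 Following 72 hr treatment with 0.39–200 uM compound, HepG2 cells were formaldehyde-fixed, permeabilized and stained for phospho-H2A.x; signal was measured by high-content imaging and fitted bidirectionally against DMSO controls.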

[2] = APR_HepG2_MitoMembPot_72hr: Apredica 72-hour HepG2 Assay for Mitochondrial Membrane Potential (AID 2282917); details: imaging, actives raise or lower the signal
Outline: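 Membrane potential read by MitoTracker Red CMXRos (250 nM, 30 min, pre-fixation) fluorescence imaging of HepG2 after 72 hr exposure. Ten concentrations, 0.39–200 uM, duplicate wells, 0.5% DMSO; fitted in both directions against DMSO baseline.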

[3] = APR_HepG2_MitoticArrest_72hr: Apredica 72-hour HepG2 Assay for Mitotic Arrest (AID 2282918); details: high-content imaging, actives raise or lower the signal
Outline: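 HepG2 cells treated 72 h at 0.39–200 uM, 0.5% DMSO final; formaldehyde-fixed, stained with Hoechst 33342 and phospho-histone H3 antibody, imaged by high-content fluorescence; bidirectional fit versus DMSO.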

[4] = APR_HepG2_MicrotubuleCSK_72hr: Apredica 72-hour HepG2 Assay for Microtubule CSK Stabilty (AID 2282919); details: HepG2 microtubule cytoskeleton, high-content imaging, actives raise or lower the signal
Outline: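 Read-out is tubulin fluorescence intensity from high-content imaging of HepG2 cells, with nuclei identified by Hoechst 33342. Treatment lasts 72 h at 0.39–200 uM, and curves are fitted bidirectionally against the DMSO negative control.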

[5] = APR_HepG2_P-H2AX_24hr: Apredica 24-hour HepG2 Assay for H2AX Phosphorylation (AID 2282920); details: high-content imaging, actives raise or lower the signal
Outline: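 HepG2 cells dosed 24 h at 0.39–200 uM (10 points, duplicate, 0.5% DMSO final). Formaldehyde-fixed and permeabilized, then immunostained for phospho-H2A.x with Hoechst. Fluorescence quantified by high-content imaging, fitted bidirectionally versus DMSO.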

[6] = APR_HepG2_StressKinase_72hr: Apredica 72-hour HepG2 Assay for Stress Kinase (AID 2282921); details: HepG2 stress kinase (phospho-c-Jun) imaging, actives raise or lower the signal
Outline: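 Fluorescence intensity of Cy3-tagged anti-phospho-c-Jun antibody, quantified per cell from Hoechst-defined nuclei across six images per well, served as the read-out following 72 h exposure (0.39–200 uM, 0.5% v/v DMSO).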

[7] = APR_HepG2_StressKinase_24hr: Apredica 24-hour HepG2 Assay for Stress Kinase (AID 2282922); details: HepG2 stress kinase (phospho-c-Jun) imaging, actives raise or lower the signal
Outline: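 HepG2, 24 hr dosing, 0.39–200 uM in duplicate, 0.5% DMSO; formaldehyde fix (3.7%), 0.5% Triton X-100; anti-phospho-c-Jun + Cy3 secondary, Hoechst counterstain; ArrayScan imaging; bidirectional curve fit vs DMSO baseline.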

[8] = APR_HepG2_p53Act_72hr: Apredica 72-hour HepG2 Assay for p53 Activation (AID 2282923); details: high-content imaging, actives raise or lower the signal;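 note: average cellular p53 protein immunofluorescence intensity in HepG2 cells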
Outline: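 HepG2 monolayers receive test compounds in duplicate at ten concentrations (0.39 through 200 uM) for 72 hr. They are then formaldehyde-fixed, antibody-labelled for p53, Hoechst-stained and imaged, with activity fitted bidirectionally versus DMSO.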

[9] = APR_HepG2_MitoMass_72hr: Apredica 72-hour HepG2 Assay for Mitochondrial Mass (AID 2282924); details: high-content imaging, actives raise or lower the signal;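 note: MitoTracker Red CMXRos stain intensity per cell imaged as mitochondrial mass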
Outline: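 HepG2, 72 hr cmpd, 10 conc 0.39–200 uM in dup, DMSO 0.5% v/v. MitoTracker Red CMXRos 250 nM 30 min pre-fix; formaldehyde 3.7% fix 30 min RT. HCS imaging, gain/loss fit vs DMSO.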

[10] = APR_HepG2_NuclearSize_72hr: Apredica 72-hour HepG2 Assay for Nuclear Size (AID 2282925); details: high-content imaging, actives raise or lower the signal
Outline: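 HepG2; cpd 0.39–200 uM, 10 conc, duplicate; 72 h; DMSO 0.5% v/v; fix 3.7% formaldehyde 30 min RT; Triton permeabilization; Hoechst 2 ug/mL; HCS imaging 20x; nuclear diameter; gain/loss fit vs DMSO.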

[11] = ATG_CRE_CIS: Attagene CIS-FACTORIAL HepG2 Assay for human cAMP Responsive Element (CRE) binding protein 3 (AID 2282926); details: HepG2 CRE cis-reporter, Attagene multiplexed mRNA; actives raise or lower the signal
Outline: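 HepG2 cells transiently transfected with cis-element-driven multiple reporter transcription units; CRE reporter mRNA measured 24 h after dosing by RT-PCR, 6-FAM labelling, HpaI digestion and capillary electrophoresis. Bidirectional fit versus DMSO baseline.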

[12] = molecular target: CCAAT/enhancer-binding protein beta (Homo sapiens) (UniProt P17676); assay: ATG_C_EBP_CIS: Attagene CIS-FACTORIAL HepG2 Assay for human CCAAT/Enhancer Binding Protein (C/EBP) beta (AID 2282927); details: HepG2 Attagene cis-factorial transcription factor reporter; actives raise or lower the signal
CCAAT/enhancer-binding protein beta (Homo sapiens), sequence (P17676 whole entry, looked up): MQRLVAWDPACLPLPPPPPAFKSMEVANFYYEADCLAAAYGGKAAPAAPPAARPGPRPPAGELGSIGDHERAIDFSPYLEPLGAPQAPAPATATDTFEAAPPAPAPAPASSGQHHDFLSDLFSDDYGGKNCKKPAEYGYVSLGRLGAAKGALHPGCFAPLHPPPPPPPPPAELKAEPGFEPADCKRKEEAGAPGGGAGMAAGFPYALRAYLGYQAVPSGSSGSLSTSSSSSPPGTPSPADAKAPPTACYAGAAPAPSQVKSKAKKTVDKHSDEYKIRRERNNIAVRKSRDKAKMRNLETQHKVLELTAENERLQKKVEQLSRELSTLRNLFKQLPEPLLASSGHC
Outline: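 Changes in reporter mRNA, rather than exogenous chimeric receptor activity, reflect native C/EBP signalling in transfected HepG2 cells dosed for 24 h; transcripts are detected by RT-PCR and capillary electrophoresis.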

[13] = ATG_CMV_CIS: Attagene CIS-FACTORIAL HepG2 Assay for human CMV (Internal Marker) (AID 2282928); details: HepG2 CMV promoter reporter, transcription factor profiling; actives raise or lower the signal;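 note: endpoint acts as a background internal control marker rather than a target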
Outline: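 HepG2 cells transiently transfected with multiple cis-regulated reporter units; 24 h compound exposure. Reporter mRNA quantified by RT-PCR, 6-FAM primer-extension labeling, HpaI digestion and capillary electrophoresis; bidirectional fitting against DMSO baseline.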

[14] = ATG_DR4_LXR_CIS: Attagene CIS-FACTORIAL HepG2 Assay for human Liver X Receptor (LXR), DR4 submotif (AID 2282929); details: HepG2 Attagene DR4 cis-reporter, mRNA transcription; actives raise or lower the signal
Outline: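 HepG2 cells were transiently transfected with multiple cis-regulated reporter units and dosed for 24 hours. The DR4 reporter mRNA was quantified by RT-PCR, 6-FAM labelling and capillary electrophoresis. Bidirectional fits used DMSO as baseline.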

[15] = molecular target: Aryl hydrocarbon receptor (Homo sapiens) (UniProt P35869); assay: ATG_Ahr_CIS: Attagene CIS-FACTORIAL HepG2 Assay for human Aryl Hydrocarbon Receptor (Ahr) (AID 2282930); details: HepG2 AhR cis-factorial reporter transcription; actives raise or lower the signal
Aryl hydrocarbon receptor (Homo sapiens), sequence (P35869 whole entry, looked up): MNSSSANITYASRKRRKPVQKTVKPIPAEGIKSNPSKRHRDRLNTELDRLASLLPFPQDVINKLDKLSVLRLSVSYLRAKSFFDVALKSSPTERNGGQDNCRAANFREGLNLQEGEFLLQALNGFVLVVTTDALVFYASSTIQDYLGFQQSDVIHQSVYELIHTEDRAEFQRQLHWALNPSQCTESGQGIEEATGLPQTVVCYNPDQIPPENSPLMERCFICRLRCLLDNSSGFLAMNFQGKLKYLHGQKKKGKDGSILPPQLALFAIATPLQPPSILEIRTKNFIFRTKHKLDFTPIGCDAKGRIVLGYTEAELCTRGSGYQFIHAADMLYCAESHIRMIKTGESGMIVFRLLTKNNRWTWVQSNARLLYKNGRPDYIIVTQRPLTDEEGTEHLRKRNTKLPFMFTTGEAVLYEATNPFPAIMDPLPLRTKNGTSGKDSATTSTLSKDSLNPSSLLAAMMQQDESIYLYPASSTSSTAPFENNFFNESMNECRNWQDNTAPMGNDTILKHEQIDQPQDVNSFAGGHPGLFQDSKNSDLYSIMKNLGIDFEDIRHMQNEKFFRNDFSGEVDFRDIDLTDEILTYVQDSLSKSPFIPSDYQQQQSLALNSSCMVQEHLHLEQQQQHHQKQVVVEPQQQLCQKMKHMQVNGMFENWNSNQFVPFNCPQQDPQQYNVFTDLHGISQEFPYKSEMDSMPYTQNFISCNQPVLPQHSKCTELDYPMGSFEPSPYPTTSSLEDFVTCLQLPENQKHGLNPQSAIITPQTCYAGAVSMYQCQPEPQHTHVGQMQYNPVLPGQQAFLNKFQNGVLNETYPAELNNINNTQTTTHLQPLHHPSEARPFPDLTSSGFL
Outline: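 HepG2, transient MRTU (cis) transfection, 24 h exposure. RNA → cDNA → PCR → 6-FAM primer extension → HpaI 2 h 37 C → CE. Fit: bidirectional, DMSO baseline.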

[16] = ATG_AP_1_CIS: Attagene CIS-FACTORIAL HepG2 Assay for human Activator Protein 1 (AP-1) (AID 2282931); details: HepG2 Attagene cis-factorial AP-1 reporter mRNA; actives raise or lower the signal
Outline: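 HepG2 cells transiently transfected with cis-element-driven reporter transcription units, dosed for 24 hours. Reporter mRNA measured by RT-PCR, 6-FAM labelling, HpaI digestion and capillary electrophoresis. Bidirectional fitting against DMSO baseline.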

[17] = ATG_AP_2_CIS: Attagene CIS-FACTORIAL HepG2 Assay for human Activator Protein 2 (AP-2) (AID 2282932); details: HepG2 AP-2 cis-reporter, Attagene transcription factor profiling; actives raise or lower the signal
Outline: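 Step one: transient transfection of HepG2 with reporter transcription units. Step two: 24 h chemical exposure. Step three: RNA extraction, RT-PCR, labelled fragment analysis by capillary electrophoresis; DMSO serves as baseline.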

[18] = ATG_BRE_CIS: Attagene CIS-FACTORIAL HepG2 Assay for human Bone Morphogenetic Protein (BMP) Response Element (BRE) (AID 2282933); details: HepG2 BMP response element reporter, Attagene transcription factor profiling; actives raise or lower the signal
Outline: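 After a 24 h chemical treatment, transiently transfected HepG2 cells were lysed for RNA; reporter transcripts were quantified by fluorescent RT-PCR and capillary electrophoresis, normalised to DMSO.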

[19] = molecular target: Retinoic acid receptor alpha (Homo sapiens) (UniProt P10276); assay: ATG_DR5_RAR_CIS: Attagene CIS-FACTORIAL HepG2 Assay for human Retinoic Acid Receptor Alpha (RARE), DR5 submotif (AID 2282934); details: HepG2 Attagene cis-factorial RARE DR5 reporter, mRNA; actives raise or lower the signal;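 for AC50: reporter responds to endogenous RAR alpha beta and gamma in HepG2 not RARA alone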
Retinoic acid receptor alpha (Homo sapiens), sequence (P10276 whole entry, looked up): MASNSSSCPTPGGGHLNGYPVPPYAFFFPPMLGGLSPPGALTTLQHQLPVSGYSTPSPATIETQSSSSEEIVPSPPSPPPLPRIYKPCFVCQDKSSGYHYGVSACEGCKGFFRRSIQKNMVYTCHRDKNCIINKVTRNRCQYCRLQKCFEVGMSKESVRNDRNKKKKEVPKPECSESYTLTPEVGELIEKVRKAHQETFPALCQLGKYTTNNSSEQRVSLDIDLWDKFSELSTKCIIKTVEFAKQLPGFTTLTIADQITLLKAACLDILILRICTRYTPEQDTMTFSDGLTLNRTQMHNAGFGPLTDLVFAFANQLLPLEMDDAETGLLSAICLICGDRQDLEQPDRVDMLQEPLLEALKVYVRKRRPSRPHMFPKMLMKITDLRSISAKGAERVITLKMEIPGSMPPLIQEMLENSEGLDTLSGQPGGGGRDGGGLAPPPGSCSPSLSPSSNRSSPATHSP
Outline: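 HepG2, transient cis-reporter transfection, 24 h exposure. mRNA readout: RT-PCR, FAM label, HpaI cut, capillary electrophoresis. DMSO baseline, gain/loss fitting.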

[20] = molecular target: Transcription factor E2F1 (Homo sapiens) (UniProt Q01094); assay: ATG_E2F_CIS: Attagene CIS-FACTORIAL HepG2 Assay for human E2F Transcription Factor 1 (AID 2282935); details: HepG2 Attagene cis-reporter, E2F reporter RNA transcripts; actives raise or lower the signal
Transcription factor E2F1 (Homo sapiens), sequence (Q01094 whole entry, looked up): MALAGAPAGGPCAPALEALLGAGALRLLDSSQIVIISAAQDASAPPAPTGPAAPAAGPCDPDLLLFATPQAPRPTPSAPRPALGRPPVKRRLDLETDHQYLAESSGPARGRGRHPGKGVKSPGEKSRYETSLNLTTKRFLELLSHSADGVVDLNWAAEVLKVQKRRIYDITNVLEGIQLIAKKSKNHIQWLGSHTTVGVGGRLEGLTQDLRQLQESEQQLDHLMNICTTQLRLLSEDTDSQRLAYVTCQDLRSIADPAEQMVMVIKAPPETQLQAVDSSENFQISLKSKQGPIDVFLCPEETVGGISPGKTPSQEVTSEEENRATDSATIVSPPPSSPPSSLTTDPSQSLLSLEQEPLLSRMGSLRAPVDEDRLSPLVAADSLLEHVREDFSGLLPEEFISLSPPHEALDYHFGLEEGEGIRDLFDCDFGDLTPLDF
Outline: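 Total RNA from 24 h-treated, reporter-transfected HepG2 cells undergoes DNase I treatment, oligo(dT) reverse transcription, PCR and 6-FAM primer extension before capillary electrophoresis.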

Measured: AC50

Oc1ccc2c(c1)-c1ccccc1C2
inactive: [4] | [6] | [7] | [9] | [10] | [16] | [17] | [20]
active: [1] 89 µM | [2] 106 µM | [3] 80.3 µM | [5] 117 µM | [8] 47.7 µM | [11] 44.4 µM | [12] 74 µM | [13] 4.28 µM | [14] 1.79 µM | [15] 2.53 µM | [18] 84.4 µM | [19] 27.5 µM

C=CC(=C)CCC=C(C)C
active: [15] 67.1 µM
inactive: all other assays above

COC(=O)CC(=O)OC
inactive: all assays above

O=C(O)c1cccc(Oc2ccccc2)c1
inactive: all assays above

CCn1nc(Cc2ccccc2)cc1C1CCN(C[C@H]2C[C@H](N(C)[C@@H](C(=O)O)C(C)C)C[C@@H]2c2cccc(F)c2)CC1
active: [3] 113 µM | [14] 100 µM
inactive: all other assays above

CCCCC(CC)COC(=O)c1ccc(C(=O)OCC(CC)CCCC)cc1 (stereo not given)
active: [1] 31.5 µM | [15] 66 µM
inactive: all other assays above
